{"source": "the supplement of paper PMC11732987", "about": "“Enantioselective OTUD7B fragment discovery through chemoproteomics screening and high-throughput optimisation” (Communications Chemistry, 2025)", "test_in_all_cases": "log2 ratio of Biotin-Ahx-Ub-VS probe labelling (fragment/DMSO); higher = less target engagement (more negative = stronger competition), active = hit call of the paper (q ≤ 0.05, log2 ratio ≤ -1)", "conditions_in_all_cases": "compound concentration: 200 uM; treatment time: 3 h", "key": {"USP19": {"biological_target": "T1, USP19 (UniProt O94966)", "T1 sequence (whole entry)": "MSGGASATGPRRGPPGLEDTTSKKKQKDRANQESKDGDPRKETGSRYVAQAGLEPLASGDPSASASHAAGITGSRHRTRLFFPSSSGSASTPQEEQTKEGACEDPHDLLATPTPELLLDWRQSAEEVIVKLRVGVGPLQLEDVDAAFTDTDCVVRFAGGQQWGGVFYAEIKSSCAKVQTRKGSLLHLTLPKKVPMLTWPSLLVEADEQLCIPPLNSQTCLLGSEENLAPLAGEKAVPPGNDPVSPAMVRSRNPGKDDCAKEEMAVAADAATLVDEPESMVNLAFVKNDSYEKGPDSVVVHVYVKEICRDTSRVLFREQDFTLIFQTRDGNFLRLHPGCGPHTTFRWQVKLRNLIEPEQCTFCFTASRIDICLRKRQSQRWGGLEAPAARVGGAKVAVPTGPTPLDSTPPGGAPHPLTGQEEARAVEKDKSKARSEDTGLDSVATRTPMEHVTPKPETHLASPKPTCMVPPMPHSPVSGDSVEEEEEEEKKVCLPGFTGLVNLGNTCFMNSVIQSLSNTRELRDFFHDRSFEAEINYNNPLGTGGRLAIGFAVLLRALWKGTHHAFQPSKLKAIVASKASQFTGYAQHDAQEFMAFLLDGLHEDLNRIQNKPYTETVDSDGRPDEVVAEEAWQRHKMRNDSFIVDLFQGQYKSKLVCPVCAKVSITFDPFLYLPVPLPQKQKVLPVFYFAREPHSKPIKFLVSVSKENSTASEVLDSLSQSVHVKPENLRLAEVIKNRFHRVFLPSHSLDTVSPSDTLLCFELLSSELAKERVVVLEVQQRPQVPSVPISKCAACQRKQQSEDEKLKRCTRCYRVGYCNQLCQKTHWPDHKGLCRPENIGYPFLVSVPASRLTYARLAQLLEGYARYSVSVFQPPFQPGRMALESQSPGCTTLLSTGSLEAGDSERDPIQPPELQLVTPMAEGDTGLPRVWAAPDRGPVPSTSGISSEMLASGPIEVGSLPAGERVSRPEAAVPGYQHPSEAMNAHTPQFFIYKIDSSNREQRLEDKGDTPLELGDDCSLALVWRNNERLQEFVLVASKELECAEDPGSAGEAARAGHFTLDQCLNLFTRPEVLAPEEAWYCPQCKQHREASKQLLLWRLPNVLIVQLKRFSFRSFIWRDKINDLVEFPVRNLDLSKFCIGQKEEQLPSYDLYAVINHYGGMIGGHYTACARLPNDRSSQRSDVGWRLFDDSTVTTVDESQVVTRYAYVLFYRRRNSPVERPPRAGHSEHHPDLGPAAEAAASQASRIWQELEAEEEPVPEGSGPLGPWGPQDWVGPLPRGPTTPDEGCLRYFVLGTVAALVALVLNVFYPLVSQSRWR", "method_in_brief": "(§1)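 Triplicate samples of HEK293T lysate, 495 µg each, received fragment at 200 µM or vehicle for 3 h, followed by Biotin-Ahx-Ub-VS (0.5 µM final) for 1 h. After NeutrAvidin enrichment of labelled DUBs and LysC/trypsin digestion, peptides were run by diaPASEF LC-MS/MS. The values are average log2 fragment/vehicle ratios from global-median-normalised Spectronaut label-free quantities, tested by unpaired t-test on proteins having ≥2 unique peptides.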"}, "USP22": {"biological_target": "T2, USP22 (UniProt Q9UPT9)", "T2 sequence (whole entry)": "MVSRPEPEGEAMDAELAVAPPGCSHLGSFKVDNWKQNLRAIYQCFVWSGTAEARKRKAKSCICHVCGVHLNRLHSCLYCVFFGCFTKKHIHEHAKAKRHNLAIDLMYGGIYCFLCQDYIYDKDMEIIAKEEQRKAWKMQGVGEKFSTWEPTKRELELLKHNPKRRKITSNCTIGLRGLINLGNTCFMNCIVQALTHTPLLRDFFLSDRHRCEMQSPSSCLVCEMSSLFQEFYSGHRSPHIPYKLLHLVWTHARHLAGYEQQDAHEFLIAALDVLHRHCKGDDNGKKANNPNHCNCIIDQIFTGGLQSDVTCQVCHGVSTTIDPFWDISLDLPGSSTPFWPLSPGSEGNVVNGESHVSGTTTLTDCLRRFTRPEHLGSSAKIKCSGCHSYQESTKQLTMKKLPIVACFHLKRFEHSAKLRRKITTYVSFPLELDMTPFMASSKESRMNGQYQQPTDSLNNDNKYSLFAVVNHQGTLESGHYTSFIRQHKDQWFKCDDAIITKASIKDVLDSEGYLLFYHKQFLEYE", "method_in_brief": "as §1"}, "USP24": {"biological_target": "USP24 (UniProt Q9UPU5)", "sequence (Q9UPU5 whole entry)": "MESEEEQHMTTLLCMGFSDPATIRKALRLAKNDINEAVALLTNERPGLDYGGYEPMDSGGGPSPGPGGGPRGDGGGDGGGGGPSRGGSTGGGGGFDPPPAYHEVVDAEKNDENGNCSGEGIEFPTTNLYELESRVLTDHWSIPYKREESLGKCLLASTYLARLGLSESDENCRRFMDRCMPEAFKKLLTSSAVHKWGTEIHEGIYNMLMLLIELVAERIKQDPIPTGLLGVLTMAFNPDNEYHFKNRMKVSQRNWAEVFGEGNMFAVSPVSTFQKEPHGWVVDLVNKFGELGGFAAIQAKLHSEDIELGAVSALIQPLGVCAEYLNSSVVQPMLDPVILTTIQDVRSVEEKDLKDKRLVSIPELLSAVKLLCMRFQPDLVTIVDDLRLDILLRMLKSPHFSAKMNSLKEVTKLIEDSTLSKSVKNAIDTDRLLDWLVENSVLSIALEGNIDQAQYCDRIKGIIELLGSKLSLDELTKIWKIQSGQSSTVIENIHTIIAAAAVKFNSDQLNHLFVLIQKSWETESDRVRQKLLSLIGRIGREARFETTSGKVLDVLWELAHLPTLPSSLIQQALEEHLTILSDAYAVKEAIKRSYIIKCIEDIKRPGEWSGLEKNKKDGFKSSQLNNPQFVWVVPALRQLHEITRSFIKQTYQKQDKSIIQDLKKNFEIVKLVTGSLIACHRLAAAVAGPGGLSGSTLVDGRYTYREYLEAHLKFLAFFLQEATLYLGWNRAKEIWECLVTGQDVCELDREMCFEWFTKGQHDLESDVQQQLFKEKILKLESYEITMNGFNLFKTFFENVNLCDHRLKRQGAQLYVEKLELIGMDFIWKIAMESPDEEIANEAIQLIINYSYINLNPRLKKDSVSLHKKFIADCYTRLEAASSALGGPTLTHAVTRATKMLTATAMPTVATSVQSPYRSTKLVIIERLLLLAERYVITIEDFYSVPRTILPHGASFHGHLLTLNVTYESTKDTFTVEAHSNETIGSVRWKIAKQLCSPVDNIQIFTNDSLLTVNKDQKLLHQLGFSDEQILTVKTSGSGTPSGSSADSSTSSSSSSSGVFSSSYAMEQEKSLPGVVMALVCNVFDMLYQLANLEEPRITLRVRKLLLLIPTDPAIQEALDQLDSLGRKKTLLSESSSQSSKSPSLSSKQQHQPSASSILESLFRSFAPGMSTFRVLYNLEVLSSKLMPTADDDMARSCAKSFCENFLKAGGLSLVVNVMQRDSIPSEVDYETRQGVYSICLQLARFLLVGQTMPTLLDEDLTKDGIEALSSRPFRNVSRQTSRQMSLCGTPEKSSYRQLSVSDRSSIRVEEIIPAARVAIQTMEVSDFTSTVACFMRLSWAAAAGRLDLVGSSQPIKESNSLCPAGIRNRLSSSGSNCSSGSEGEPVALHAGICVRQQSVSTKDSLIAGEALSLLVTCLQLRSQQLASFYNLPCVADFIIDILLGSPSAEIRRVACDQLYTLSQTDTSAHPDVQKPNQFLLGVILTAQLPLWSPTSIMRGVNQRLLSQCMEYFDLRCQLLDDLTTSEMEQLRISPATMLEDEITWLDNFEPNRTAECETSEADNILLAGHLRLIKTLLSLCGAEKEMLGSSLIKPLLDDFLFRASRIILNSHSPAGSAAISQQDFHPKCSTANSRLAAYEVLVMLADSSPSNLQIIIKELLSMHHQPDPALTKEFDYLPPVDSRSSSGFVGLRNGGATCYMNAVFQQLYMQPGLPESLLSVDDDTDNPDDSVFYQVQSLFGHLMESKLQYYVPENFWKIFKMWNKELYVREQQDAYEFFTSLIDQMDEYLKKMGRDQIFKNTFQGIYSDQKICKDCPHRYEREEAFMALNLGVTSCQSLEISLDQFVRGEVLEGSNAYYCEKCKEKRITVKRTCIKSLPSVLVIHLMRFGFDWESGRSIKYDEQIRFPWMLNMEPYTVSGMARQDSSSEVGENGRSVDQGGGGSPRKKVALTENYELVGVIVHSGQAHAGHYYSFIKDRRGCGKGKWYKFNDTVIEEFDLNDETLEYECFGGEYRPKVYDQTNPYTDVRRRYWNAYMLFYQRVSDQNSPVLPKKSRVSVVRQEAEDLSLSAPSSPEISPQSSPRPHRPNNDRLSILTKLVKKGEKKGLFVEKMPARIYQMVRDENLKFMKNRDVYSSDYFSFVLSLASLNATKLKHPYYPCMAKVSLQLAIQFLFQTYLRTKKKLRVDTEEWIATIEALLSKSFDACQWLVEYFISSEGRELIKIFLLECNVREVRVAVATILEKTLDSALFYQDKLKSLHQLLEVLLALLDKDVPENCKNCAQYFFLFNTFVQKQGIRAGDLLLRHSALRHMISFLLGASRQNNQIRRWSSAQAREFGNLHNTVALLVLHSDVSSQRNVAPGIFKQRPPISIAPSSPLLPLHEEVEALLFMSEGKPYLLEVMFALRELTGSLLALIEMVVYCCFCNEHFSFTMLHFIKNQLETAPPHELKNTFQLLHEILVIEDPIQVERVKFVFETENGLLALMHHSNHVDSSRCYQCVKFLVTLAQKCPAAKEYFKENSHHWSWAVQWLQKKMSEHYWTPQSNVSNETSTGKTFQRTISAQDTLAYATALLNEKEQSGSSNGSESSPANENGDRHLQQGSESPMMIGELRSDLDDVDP", "method_in_brief": "as §1"}, "USP25": {"biological_target": "T3, USP25 (UniProt Q9UHP3)", "T3 sequence (whole entry)": "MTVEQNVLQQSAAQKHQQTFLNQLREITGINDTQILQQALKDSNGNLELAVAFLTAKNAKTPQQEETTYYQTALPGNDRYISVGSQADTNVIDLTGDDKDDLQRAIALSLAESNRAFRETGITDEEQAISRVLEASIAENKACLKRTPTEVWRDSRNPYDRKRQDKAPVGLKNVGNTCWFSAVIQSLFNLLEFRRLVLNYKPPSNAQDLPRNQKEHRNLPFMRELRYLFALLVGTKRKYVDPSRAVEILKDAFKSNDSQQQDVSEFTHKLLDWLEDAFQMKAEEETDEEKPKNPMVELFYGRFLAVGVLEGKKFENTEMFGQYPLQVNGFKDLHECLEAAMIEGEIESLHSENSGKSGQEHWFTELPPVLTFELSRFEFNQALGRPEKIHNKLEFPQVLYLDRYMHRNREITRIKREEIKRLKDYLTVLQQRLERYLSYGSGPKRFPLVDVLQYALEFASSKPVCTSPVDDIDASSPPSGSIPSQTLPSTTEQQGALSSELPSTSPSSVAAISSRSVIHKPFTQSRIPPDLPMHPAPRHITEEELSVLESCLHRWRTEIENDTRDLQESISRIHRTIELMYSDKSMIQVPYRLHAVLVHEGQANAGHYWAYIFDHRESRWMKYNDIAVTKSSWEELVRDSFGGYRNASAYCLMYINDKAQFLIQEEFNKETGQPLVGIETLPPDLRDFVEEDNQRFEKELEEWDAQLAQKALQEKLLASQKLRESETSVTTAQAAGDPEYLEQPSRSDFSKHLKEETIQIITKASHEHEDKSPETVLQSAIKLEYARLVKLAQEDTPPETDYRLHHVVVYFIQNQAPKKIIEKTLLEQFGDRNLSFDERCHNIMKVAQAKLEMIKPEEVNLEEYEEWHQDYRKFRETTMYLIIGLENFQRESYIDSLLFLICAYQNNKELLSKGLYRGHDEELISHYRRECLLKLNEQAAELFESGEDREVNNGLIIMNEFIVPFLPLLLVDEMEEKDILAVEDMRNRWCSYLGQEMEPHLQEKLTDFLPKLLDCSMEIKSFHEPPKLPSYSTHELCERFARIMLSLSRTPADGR", "method_in_brief": "as §1"}, "USP28": {"biological_target": "T4, USP28 (UniProt Q96RU2)", "T4 sequence (whole entry)": "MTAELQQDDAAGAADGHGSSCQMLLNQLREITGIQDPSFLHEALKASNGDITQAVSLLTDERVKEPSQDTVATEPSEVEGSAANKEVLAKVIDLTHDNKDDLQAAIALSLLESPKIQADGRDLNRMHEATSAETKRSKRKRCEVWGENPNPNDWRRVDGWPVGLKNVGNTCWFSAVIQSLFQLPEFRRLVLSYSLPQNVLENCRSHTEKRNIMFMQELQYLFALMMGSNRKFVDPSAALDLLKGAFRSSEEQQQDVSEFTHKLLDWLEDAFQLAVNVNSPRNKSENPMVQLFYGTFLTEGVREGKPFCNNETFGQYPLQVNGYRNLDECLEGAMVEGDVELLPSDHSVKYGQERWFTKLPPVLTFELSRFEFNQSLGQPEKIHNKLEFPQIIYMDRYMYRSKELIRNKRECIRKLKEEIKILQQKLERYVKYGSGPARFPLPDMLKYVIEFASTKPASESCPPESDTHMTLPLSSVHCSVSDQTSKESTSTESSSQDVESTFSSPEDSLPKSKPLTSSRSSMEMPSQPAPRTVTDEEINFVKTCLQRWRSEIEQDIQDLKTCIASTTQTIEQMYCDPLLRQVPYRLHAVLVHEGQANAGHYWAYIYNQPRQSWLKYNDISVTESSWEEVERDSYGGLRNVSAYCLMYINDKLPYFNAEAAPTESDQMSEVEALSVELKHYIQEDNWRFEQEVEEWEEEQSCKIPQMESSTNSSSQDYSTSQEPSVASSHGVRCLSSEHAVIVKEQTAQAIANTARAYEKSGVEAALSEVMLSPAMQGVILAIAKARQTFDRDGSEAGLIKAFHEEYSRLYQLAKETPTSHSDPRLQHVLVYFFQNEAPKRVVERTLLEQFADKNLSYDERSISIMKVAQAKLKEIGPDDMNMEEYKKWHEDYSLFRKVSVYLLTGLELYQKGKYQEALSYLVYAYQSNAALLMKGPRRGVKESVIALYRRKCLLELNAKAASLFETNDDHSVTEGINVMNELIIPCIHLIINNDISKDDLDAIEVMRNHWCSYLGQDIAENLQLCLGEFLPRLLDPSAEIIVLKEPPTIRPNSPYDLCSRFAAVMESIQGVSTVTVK", "method_in_brief": "as §1"}}, "note": "A number with no mark means an inactive call.", "data": [{"smiles": "CS(=O)(=O)c1ccc(NC(=O)CCl)cc1", "values": [{"measurement": "log2 ratio of Biotin-Ahx-Ub-VS probe labelling", "setting": "USP19", "value": -0.223}, {"measurement": "log2 ratio of Biotin-Ahx-Ub-VS probe labelling", "setting": "USP22", "value": 0.107}, {"measurement": "log2 ratio of Biotin-Ahx-Ub-VS probe labelling", "setting": "USP24", "value": -0.247}, {"measurement": "log2 ratio of Biotin-Ahx-Ub-VS probe labelling", "setting": "USP25", "value": "-1.74 (active)"}, {"measurement": "log2 ratio of Biotin-Ahx-Ub-VS probe labelling", "setting": "USP28", "value": "-1.38 (active)"}]}]}
